Consider seven molecules from PubChem BioAssay (Tox21).

A short description of experiment [1]: Nuclear factor erythroid 2-related factor 2/antioxidant responsive element (Nrf2/ARE) small molecule agonists: luciferase reporter gene qHTS assay in human keratinocytes (AID 1919969). Note: nearly all actives have a fitted effect of over 35% in size. Note: potency is the fitted concentration of half-maximal effect. Background: A reporter such as luciferase makes a cellular process visible.
Experiment [2] has as its target Gonadotropin-releasing hormone receptor (Homo sapiens) (UniProt P30968). Put plainly: Human gonadotropin-releasing hormone receptor (GnRHR) small molecule agonists, calcium flux assay in GnRHR-HEK293 cells (AID 1920063). Note: nearly all actives have a fitted effect of over 35% in size. The method, boiled down:
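Compounds dissolved in DMSO are pin-transferred onto dye-loaded GnRHR-HEK293 cells, which were seeded 18 h before at 37 C/5% CO2. Calcium signal is read as fluorescence intensity at 1 s intervals for 3 min.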
Background: Calcium flux is commonly read through the fluorescence of an indicator in the cells.

Experiment [3] concerns the target KiSS-1 receptor (Homo sapiens) (UniProt Q969F8). Put plainly: Human kisspeptin (KISS1R) small molecule agonists, calcium flux assay in KISS1R-HEK293 cells (AID 1920064; active = well fitted activation curve with a large enough effect in the repeat runs). The method, boiled down:
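Cell line: HEK293, stable human KISS1R. Dye loading 1 h at 37 C after 18 h culture. Read: kinetic fluorescence, 480/540 nm, 3 min at 1 s intervals.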

Experiment [4] can be described thus: p53 small molecule agonists, cell-based qHTS assay with human liver microsomes (AID 1963577). The method, boiled down: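 p53RE-bla cells, 4,000/well, compound added after 5 h, with human liver microsomes 0.5 mg/mL and NADPH 0.5 mg/mL final; 16 h at 37 C, then LiveBLAzer 2 h RT, fluorescence.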
A general note: In qHTS, concentration-response curves come from the screen itself.

A short description of experiment [5]: p53 small molecule agonists, cell-based qHTS assay with rat liver microsomes (AID 1963578). The method, boiled down:
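p53RE-bla cells, 4,000/well, pre-incubated 5 h, then given compounds plus rat liver microsomes (0.5 mg/mL final) and NADPH (0.5 mg/mL final). Incubation 16 h at 37 C; beta-lactamase reporter read by LiveBLAzer fluorescence after 2 h at room temperature.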

Experiment [6] can be described thus: p53 small molecule agonists, cell-based qHTS assay with human liver microsomes: qHTS cell viability counter screen (AID 1963579). Note: nearly all actives have a fitted effect of over 45% in size. Note: potency is the fitted concentration of half-maximal effect. The method, boiled down:
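p53RE-bla cells, 4,000/well, dosed 5 hours after plating, with human liver microsomes (0.5 mg/mL final) plus NADPH (0.5 mg/mL final), 16 hours at 37 C. Viability read as CellTiter-Glo luminescence after 30 min at room temperature.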

Experiment [7] is described as follows: p53 small molecule agonists, cell-based qHTS assay with rat liver microsomes: qHTS cell viability counter screen (AID 1963580). Note: nearly all actives have a fitted effect of over 45% in size. The method, boiled down: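 Counter screen for cytotoxicity under metabolic activation: rat liver microsomes and NADPH, 0.5 mg/mL final each, added with compounds to p53RE-bla HCT-116 cells; 16 h at 37 C, then ATP luminescence read.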

The nature of experiment [8]: p53 small molecule agonists, cell-based qHTS assay: qHTS cell viability counter screen (AID 1963581). Note: nearly all actives have a fitted effect of over 45% in size. The method, boiled down: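 ATP content measured by luminescence in HCT-116 p53RE-bla cells treated 16 h at 37 C, same wells as the reporter screen.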
Experiment [9] in a line: p53 small molecule agonists, cell-based qHTS assay (AID 1963582; active = well fitted activation curve with a large enough effect in the signal ratio in the repeat runs, not every such curve was filed as active; the % refers to the signal ratio). The method, boiled down: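 16 h compound exposure (37 C) of p53 response element–bla cells, preceded by 5 h recovery at 37 C/5% CO2; read-out via LiveBLAzer B/G FRET substrate, 2 h RT, fluorescence intensity.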
The nature of experiment [10]: cAMP Responsive Elements (CRE) small molecule agonists, cell-based qHTS assay (AID 1963590). The method, boiled down:
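HEK 293T cells stably bearing CRE-bla were plated at 2,000 cells per well and rested 18 h. Compounds, positive controls or DMSO were added for 3 h at 37 C. LiveBLAzer B/G substrate was then loaded for 2 h at room temperature.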

Experiment [11] in a line: cAMP Responsive Elements (CRE) small molecule antagonists, cell-based qHTS assay (AID 1963591; active = well fitted inhibition curve with a large enough effect in the signal ratio in the repeat runs, not every such curve was filed as active; the % refers to the signal ratio). The method, boiled down: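 First, CRE-bla HEK293T cells settled 18 h at 37 C. Next, compound and 0.25 uM final NKH477 were applied for 3 h. Last, LiveBLAzer B/G substrate was loaded for 2 h at room temperature.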
Experiment [12] deals with Beta-2 adrenergic receptor (Homo sapiens) (UniProt P07550). Put plainly: Adrenergic beta2 receptor (ADRB2) small molecule antagonists, cell-based qHTS assay (AID 1963592). Note: series mostly up to about 92 µM; nearly all actives have a fitted effect of over 50% in size. The method, boiled down:
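Assay format: CHO-ADRB2 cells, 18-20hr seeding at 37C/5% CO2, then compound plus 1nM isoproterenol agonist mix for 0.5hr RT. Homogeneous time-resolved fluorescence cAMP detection after 1hr, expressed as 665/615 nm ratio.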

Experiment [13] shares this target. Put plainly: Adrenergic beta2 receptor (ADRB2) small molecule agonists, cell-based qHTS assay (AID 1963593).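 For activation: CHO cells stably overexpressing human ADRB2.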 Note: potency is the fitted concentration of half-maximal effect. The method, boiled down: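 CHO cells stably over-expressing ADRB2 were plated overnight at 37C, then dosed with compounds plus a stimulation mix containing 100uM IBMX and 25uM Ro-20-1724 for 0.5hr at room temperature. cAMP was measured by HTRF competition, 1hr.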

Experiment [14] concerns the target D(2) dopamine receptor (Homo sapiens) (UniProt P14416). Put plainly: Dopamine D2 receptor (DRD2) small molecule agonists, cell-based qHTS assay (AID 1963594). Note: nearly all actives have a fitted effect of over 35% in size. The method, boiled down:
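HEK293 cells stably expressing DRD2 were cultured 24 h at 37 C, then given Ro20-1724 (0.1 mM final) and compounds for 10 min at room temperature. NKH477 (200nM) was then added for 30 min. cAMP was read by HTRF.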

For experiment [15] the target is unchanged. Put plainly: Dopamine D2 receptor (DRD2) small molecule antagonists, cell-based qHTS assay (AID 1963595; active = well fitted inhibition curve with a large enough effect in the signal ratio in the repeat runs, with a control signal flat; the % refers to the signal ratio; note: potency is the fitted concentration of half-maximal effect). The method, boiled down:
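Antagonism was scored as restored cAMP in HEK293-DRD2 cells. These cells were stimulated with 200 nM NKH477 and 12 nM quinpirole for 30 min at room temperature, in the presence of 0.1 mM Ro20-1724.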

A short description of experiment [16]: G protein-coupled receptor (GPCR) small molecule agonists, calcium flux assay: HEK293 wild type cell line counter screen (AID 1920065). The method, boiled down:
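Tox21 10K compounds, 15 concentrations each in triplicate, pin-transferred in DMSO onto dye-loaded cells; kinetic read at 480/540 nm for 3 min, 1 s intervals.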

Experiment [17] deals with 5-hydroxytryptamine receptor 2A (Homo sapiens) (UniProt P28223). Put plainly: 5-hydroxytryptamine receptor 2A (HTR2A) small molecule antagonists, cell-based qHTS assay (AID 1963586). Note: nearly all actives have a fitted effect of over 45% in size. The method, boiled down: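 CHO cells stably expressing human HTR2A were plated for 18 h at 37 C, then loaded with calcium dye for 1 h. Compounds were preincubated 5 min at room temperature before DOI (4 nM solution) was added. Kinetic fluorescence was read for 3 min.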
5-hydroxytryptamine receptor 2A (Homo sapiens), sequence (P28223 whole entry, looked up): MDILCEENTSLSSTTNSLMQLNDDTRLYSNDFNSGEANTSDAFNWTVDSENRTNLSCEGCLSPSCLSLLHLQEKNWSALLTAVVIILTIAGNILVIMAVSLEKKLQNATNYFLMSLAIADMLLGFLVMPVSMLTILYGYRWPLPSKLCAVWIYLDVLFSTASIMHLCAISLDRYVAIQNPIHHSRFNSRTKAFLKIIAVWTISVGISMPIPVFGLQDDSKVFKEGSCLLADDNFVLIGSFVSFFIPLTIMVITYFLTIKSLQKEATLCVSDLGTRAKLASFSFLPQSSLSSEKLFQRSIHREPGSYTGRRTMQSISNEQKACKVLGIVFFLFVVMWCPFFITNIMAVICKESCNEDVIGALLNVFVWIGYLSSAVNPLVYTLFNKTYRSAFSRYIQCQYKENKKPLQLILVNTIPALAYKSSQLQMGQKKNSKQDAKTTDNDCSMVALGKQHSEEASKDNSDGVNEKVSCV

The target is the same in experiment [18]. Put plainly: 5-hydroxytryptamine receptor 2A (HTR2A) small molecule agonists, cell-based qHTS assay (AID 1963587). Note: nearly all actives have a fitted effect of over 30% in size. The method, boiled down: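 HTR2A-CHO cells, plated 18 h at 37 C/5% CO2, dye-loaded 1 h at 37 C; compounds in DMSO added by pin tool (agonist mode). Intracellular calcium flux read as kinetic fluorescence on FDSS over 2 min at 1 s intervals.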

The target in experiment [19] is Muscarinic acetylcholine receptor M1 (Homo sapiens) (UniProt P11229). Put plainly: Cholinergic receptor muscarinic 1 (CHRM1) small molecule antagonists, cell-based qHTS assay (AID 1963588). Note: nearly all actives have a fitted effect of over 40% in size. The method, boiled down: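 Compounds were tested at 15 concentrations in three independent runs. Dye-loaded CHRM1-CHO cells were exposed 5 min at room temperature before stimulation by acetylcholine added at 50nM. Intracellular calcium was read kinetically on FDSS for 3 min.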
Muscarinic acetylcholine receptor M1 (Homo sapiens), sequence (P11229 whole entry, looked up): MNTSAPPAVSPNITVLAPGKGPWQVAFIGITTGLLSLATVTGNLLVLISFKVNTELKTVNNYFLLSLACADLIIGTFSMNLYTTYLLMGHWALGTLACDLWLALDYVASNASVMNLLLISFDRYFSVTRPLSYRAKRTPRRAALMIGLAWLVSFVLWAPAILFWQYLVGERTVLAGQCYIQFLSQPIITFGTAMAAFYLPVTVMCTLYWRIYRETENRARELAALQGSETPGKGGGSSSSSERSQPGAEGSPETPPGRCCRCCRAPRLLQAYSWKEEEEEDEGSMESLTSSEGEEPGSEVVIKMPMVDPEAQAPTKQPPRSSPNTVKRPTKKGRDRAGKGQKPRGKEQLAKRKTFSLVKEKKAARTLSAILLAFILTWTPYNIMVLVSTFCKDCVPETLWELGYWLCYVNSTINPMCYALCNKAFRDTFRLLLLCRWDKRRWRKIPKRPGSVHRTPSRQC

Experiment [20] has the same target. Put plainly: Cholinergic receptor muscarinic 1 (CHRM1) small molecule agonists, cell-based qHTS assay (AID 1963589). Note: nearly all actives have a fitted effect of over 35% in size. The method, boiled down: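 Homogeneous fluorescence calcium flux, agonist mode. Human M1-expressing CHO cells; compound dosed at 15 concentrations, three independent runs; signal sampled every 1 sec.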

A number with no mark means an inactive call. Inconclusive results are not listed. Activity calls are given as the source filed them. Unless noted, calls come from the whole dose curve.
% is set by controls: 0 for no effect and ±100 for the full control effect.

Beta-2 adrenergic receptor (Homo sapiens), sequence (P07550 whole entry, looked up): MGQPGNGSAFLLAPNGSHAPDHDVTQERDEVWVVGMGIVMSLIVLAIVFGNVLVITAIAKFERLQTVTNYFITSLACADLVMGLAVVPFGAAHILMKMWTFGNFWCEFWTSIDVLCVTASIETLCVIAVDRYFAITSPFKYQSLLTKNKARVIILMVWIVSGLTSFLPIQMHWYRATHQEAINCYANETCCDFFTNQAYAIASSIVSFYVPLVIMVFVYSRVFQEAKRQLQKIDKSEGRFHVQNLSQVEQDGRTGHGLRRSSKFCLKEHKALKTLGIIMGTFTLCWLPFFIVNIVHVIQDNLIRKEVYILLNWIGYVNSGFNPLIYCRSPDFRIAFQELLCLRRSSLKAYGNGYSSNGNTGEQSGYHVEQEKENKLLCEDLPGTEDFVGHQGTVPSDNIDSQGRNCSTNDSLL
Gonadotropin-releasing hormone receptor (Homo sapiens), sequence (P30968 whole entry, looked up): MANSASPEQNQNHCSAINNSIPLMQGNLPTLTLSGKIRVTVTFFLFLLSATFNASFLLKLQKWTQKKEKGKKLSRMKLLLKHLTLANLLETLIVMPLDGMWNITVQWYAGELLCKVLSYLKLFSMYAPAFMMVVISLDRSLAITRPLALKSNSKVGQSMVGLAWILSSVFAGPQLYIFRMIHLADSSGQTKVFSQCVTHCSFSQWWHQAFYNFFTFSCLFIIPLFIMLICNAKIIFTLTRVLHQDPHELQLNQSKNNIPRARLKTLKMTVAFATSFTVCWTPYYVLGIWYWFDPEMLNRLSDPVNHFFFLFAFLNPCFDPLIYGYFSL
D(2) dopamine receptor (Homo sapiens), sequence (P14416 whole entry, looked up): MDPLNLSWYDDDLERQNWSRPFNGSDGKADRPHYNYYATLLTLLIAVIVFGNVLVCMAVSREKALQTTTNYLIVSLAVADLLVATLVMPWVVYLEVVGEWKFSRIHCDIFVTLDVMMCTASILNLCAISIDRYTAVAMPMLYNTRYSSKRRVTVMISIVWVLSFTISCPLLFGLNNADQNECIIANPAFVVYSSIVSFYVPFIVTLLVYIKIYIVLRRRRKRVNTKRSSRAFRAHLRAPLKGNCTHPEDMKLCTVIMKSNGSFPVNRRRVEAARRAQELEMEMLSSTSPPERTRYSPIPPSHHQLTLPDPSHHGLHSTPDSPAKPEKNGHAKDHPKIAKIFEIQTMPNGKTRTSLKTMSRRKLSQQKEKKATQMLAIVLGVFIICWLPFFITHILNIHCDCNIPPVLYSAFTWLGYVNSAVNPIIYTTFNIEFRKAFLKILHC
KiSS-1 receptor (Homo sapiens), sequence (Q969F8 whole entry, looked up): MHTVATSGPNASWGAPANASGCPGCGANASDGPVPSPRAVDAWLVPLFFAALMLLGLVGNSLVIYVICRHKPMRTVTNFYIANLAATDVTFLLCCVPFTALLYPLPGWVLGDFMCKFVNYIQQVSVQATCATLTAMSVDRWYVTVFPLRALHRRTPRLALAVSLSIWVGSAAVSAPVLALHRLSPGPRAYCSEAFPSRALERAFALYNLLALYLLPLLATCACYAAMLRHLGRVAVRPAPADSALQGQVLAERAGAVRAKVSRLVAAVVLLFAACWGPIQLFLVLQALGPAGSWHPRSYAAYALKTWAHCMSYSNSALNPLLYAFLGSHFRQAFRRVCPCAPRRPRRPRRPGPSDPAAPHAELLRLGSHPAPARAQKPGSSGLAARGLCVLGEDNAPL

Take `OC(CCCN1CCCCC1)(c1ccccc1)c1ccccc1`: the Potency entry in [1], in experiment [2], in [4], in experiment [5], in [6] and in experiment [7] was “inactive” throughout. Further, the Potency result in experiment [8], in [9], in experiment [10], in [11], in experiment [12] and in experiment [13] was “inactive” each time. In addition, the Potency entry in [14] is “inactive”. Besides, the result in experiment [3] was inactive. Further, the Potency in experiment [15] was 5.96 µM (active).

Consider `C#CC(C)(CC)OC(=O)c1ccccc1C(=O)O` (centres undefined), for which the Potency entry in experiment [1], in experiment [2], in [5], in [6], in experiment [7] and in experiment [8] was “inactive” in each case. Besides, the Potency result in experiment [9], in experiment [17], in experiment [18], in [19], in experiment [20] and in [10] was “inactive” in each case. Also, the Potency entry in experiment [11], in experiment [12] and in experiment [15] was “inactive” throughout. In addition, the result in experiment [3] and in experiment [16] was inactive.

Turning to `COc1cc(-c2ccc(N=C=O)c(OC)c2)ccc1N=C=O`, the Potency entry in experiment [1], in [2], in experiment [4], in experiment [6], in experiment [8] and in experiment [9] was “inactive” throughout. The Potency result in experiment [17], in experiment [18], in experiment [19], in experiment [20], in [11] and in experiment [12] was “inactive” each time. In addition, the Potency entry in experiment [14] and in experiment [15] was “inactive” each time. Moreover, the result in experiment [3] and in experiment [16] was inactive.

With `C[C@@H]1CN(c2c(F)c(N)c3c(=O)c(C(=O)O)cn(C4CC4)c3c2F)C[C@H](C)N1`, the activity, positive = activation in experiment [1] is -7.44% [at 19 µM]. Besides, in experiment [2], the activity change was 0.726% [at 11.8 µM, active compounds read high]. Further, the activation is -1.07% [at 15.8 µM] in experiment [3]; -0.768% [at 11.8 µM] in experiment [16]; -0.339% [at 13.5 µM] in experiment [4]; 0.693% [at 13.6 µM] in experiment [5]; -0.164% [at 13.5 µM] in experiment [9]; -1.16% [at 19 µM] in experiment [10]. Further, in experiment [14], the activation is -2.73% [at 19 µM]. For the same molecule, the activity change, negative = cytotoxicity in experiment [7] is 3.67% [at 13.5 µM]; in experiment [8], 5.52% [at 13.5 µM]. Moreover, the activity change, negative = inhibition in experiment [11] is -4.06% [at 18.9 µM]; in [12] it was 8.12% [at 19 µM]; in experiment [15], 0.614% [at 18.9 µM]. The Potency entry in [13] is “inactive”.

For the molecule `Oc1ccccc1C=NCc1ccccc1`, the Potency result in [1], in experiment [2], in experiment [4], in experiment [5], in experiment [6] and in experiment [7] was “inactive” in each case. The Potency result in [8], in experiment [9], in experiment [18], in [19], in experiment [10] and in experiment [11] was “inactive” in each case. In addition, the Potency result in experiment [12], in experiment [13], in [14] and in experiment [15] was “inactive” in each case. Besides, the outcome in experiment [3] was inactive.

In the case of `C=C[Si](C)(C)Cl`, in experiment [1], the activity, positive = activation was -0.9% [at 8.39 µM]. In addition, the activity change in experiment [2] is -0.471% [at 5.22 µM, active compounds read high]. Also, the activation in [3] is -1.18% [at 6.97 µM]; in [16], 0.126% [at 5.23 µM]; in experiment [5], 0.959% [at 5.99 µM]; in [18], -0.8% [at 7.02 µM]; in [20] it was 0.156% [at 6.97 µM]; in experiment [10] it was 0.4% [at 8.39 µM]. The activation in experiment [14] is 0.612% [at 8.39 µM]. Further, the activity change, negative = cytotoxicity in experiment [6] is -13% [at 5.99 µM]; in experiment [7] it was 8.84% [at 5.99 µM]; in [8], -0.14% [at 5.99 µM]. Also, the activity, negative = inhibition in experiment [17] was -2.68% [at 5.62 µM]. Also, the activity change, negative = inhibition in [11] was -10% [at 8.39 µM]; in experiment [15] it was 6.57% [at 8.38 µM].

Regarding `C[n+]1cc2c3c(ccc2c2ccc4cc5c(cc4c21)OCO5)OCO3`, the Potency in [1] was 1.46 µM (active); in experiment [6] it was 9.73 µM (active); in experiment [13], 9.2 µM (active); in experiment [15] it was 13 µM (active). In addition, the activity change in experiment [2] was 3.58% [at 11.8 µM, active compounds read high]. The activation in experiment [3] is 0.698% [at 15.8 µM]; in [16], 3.71% [at 11.8 µM]; in experiment [5] it was -6.71% [at 13.6 µM]; in experiment [9], -0.417% [at 13.5 µM]; in experiment [18], 10.7% [at 15.9 µM]; in experiment [20], 0.0411% [at 15.8 µM]. For the same molecule, the activity change, negative = cytotoxicity in [8] is -21.2% [at 13.5 µM]. In addition, the figures for the activity, negative = inhibition in experiment [17] and in experiment [19] were 8.48% [at 12.7 µM] and -0.831% [at 12.6 µM], respectively.
